This note sets out measurements from PubChem BioAssay (Tox21).

A short description of assay [1]: qHTS RealTime-Glo MT Cell Viability Assay in HepG2 cells - 40 hour (AID 1224870). Further: nearly all actives have a fitted effect of over 50% in size. The gist of the method:
(§1)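 Real-time viability: cells seeded at 600 per well together with NanoLuc and cell-permeant prosubstrate, compounds added after 5 h incubation. Luminescence tracked at 0, 8, 16, 24, 32 and 40 h of exposure.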
For orientation: Quantitative high-throughput screening tests each substance at several concentrations.

The nature of assay [2]: A CellTox Green Cytotoxicity Assay to monitor cytotoxicity in HEK293 cells - 40 hour (AID 1224871). Further: nearly all actives have a fitted effect of over 45% in size. Further: potency means the concentration at half of the fitted maximal effect. The gist of the method:
(§2)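 Homogeneous no-lysis format: HEK293 cell suspension mixed with CellTox Green reagent, seeded, incubated 5 h at 37 C/5% CO2, then dosed by pintool with compound in DMSO.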

Assay [3] is described as follows: qHTS RealTime-Glo MT Cell Viability Assay in HEK293 cells - 16 hour (AID 1224872). Further: nearly all actives have a fitted effect of over 50% in size. Further: potency means the concentration at half of the fitted maximal effect. The procedure, abridged:
(§3)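 HEK293 cells were seeded at 600 cells/well together with NanoLuc luciferase and cell-permeant prosubstrate, preincubated 5 h at 37 C/5% CO2, then given compound in DMSO by pintool. Luminescence from viable-cell prosubstrate reduction was read repeatedly over 40 h.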

A short description of assay [4]: qHTS RealTime-Glo MT Cell Viability Assay in HepG2 cells - 8 hour (AID 1224873). Further: nearly all actives have a fitted effect of over 55% in size. The procedure, abridged: as §1
Assay [5] can be described thus: A CellTox Green Cytotoxicity Assay to monitor cytotoxicity in HEK293 cells - 24 hour (AID 1224875). Further: series mostly up to about 77 µM; nearly all actives have a fitted effect of over 45% in size. The procedure, abridged: as §2
Assay [6] is described as follows: A CellTox Green Cytotoxicity Assay to monitor cytotoxicity in HepG2 cells - 16 hour (AID 1224876). Further: nearly all actives have a fitted effect of over 45% in size. Further: potency means the concentration at half of the fitted maximal effect. The gist of the method: (§4)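 Fluorescent DNA-binding dye, 600 HepG2 cells/well, 5 h preincubation then compound in DMSO; same plates read at 0–40 h, 37 C.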
Assay [7] is described as follows: qHTS RealTime-Glo MT Cell Viability Assay in HepG2 cells - 32 hour (AID 1224877). Further: nearly all actives have a fitted effect of over 55% in size. The procedure, abridged: (§5)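 HepG2 cells were seeded at 600 cells/well together with NanoLuc luciferase and a cell-permeant prosubstrate, preincubated 5 h at 37 C/5% CO2, then pin-dosed with compounds in DMSO. Nonlytic luminescence from viable cells was read at each time point.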
Assay [8] in a line: A CellTox Green Cytotoxicity Assay to monitor cytotoxicity in HepG2 cells - 40 hour (AID 1224879). Further: nearly all actives have a fitted effect of over 40% in size. Further: potency means the concentration at half of the fitted maximal effect. The procedure, abridged:
as §4

A short description of assay [9]: qHTS RealTime-Glo MT Cell Viability Assay in HEK293 cells - 0 hour (AID 1224880). Further: top concentration of the series differs between compounds; nearly all actives have a fitted effect of over 45% in size. The gist of the method:
(§6)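 Measured as luminescence from the same continuously cultured HEK293 wells at successive time points (0, 8, 16, 24, 32, 40 h) after compound addition. Reagent present from seeding; dosing at 5 h; incubation 37 C.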

A short description of assay [10]: A CellTox Green Cytotoxicity Assay to monitor cytotoxicity in HEK293 cells - 32 hour (AID 1224881). Further: nearly all actives have a fitted effect of over 40% in size. The gist of the method:
as §2

Assay [11] can be described thus: A CellTox Green Cytotoxicity Assay to monitor cytotoxicity in HepG2 cells - 0 hour (AID 1224882). Further: nearly all actives have a fitted effect of over 35% in size. Further: potency means the concentration at half of the fitted maximal effect. The procedure, abridged: as §4
A short description of assay [12]: qHTS RealTime-Glo MT Cell Viability Assay in HepG2 cells - 16 hour (AID 1224885). Further: nearly all actives have a fitted effect of over 50% in size. The gist of the method:
as §5

The nature of assay [13]: qHTS RealTime-Glo MT Cell Viability Assay in HEK293 cells - 8 hour (AID 1224887). Further: nearly all actives have a fitted effect of over 50% in size. Further: potency means the concentration at half of the fitted maximal effect. The gist of the method: as §6
The nature of assay [14]: A CellTox Green Cytotoxicity Assay to monitor cytotoxicity in HEK293 cells - 16 hour (AID 1224888). Further: nearly all actives have a fitted effect of over 35% in size. The gist of the method: as §2
Assay [15] in a line: qHTS RealTime-Glo MT Cell Viability Assay in HepG2 cells - 0 hour (AID 1224889). Further: nearly all actives have a fitted effect of over 50% in size. The gist of the method: as §5
Assay [16] is described as follows: qHTS RealTime-Glo MT Cell Viability Assay in HEK293 cells - 40 hour (AID 1224874). Further: nearly all actives have a fitted effect of over 50% in size. Further: potency means the concentration at half of the fitted maximal effect. To be noted: RealTime-Glo luminescence; max response: stronger effect = lower value. The gist of the method: as §6
Assay [17] in a line: A CellTox Green Cytotoxicity Assay to monitor cytotoxicity in HepG2 cells - 24 hour (AID 1224878). Further: nearly all actives have a fitted effect of over 45% in size. Further: potency means the concentration at half of the fitted maximal effect. The gist of the method: as §4
A short description of assay [18]: A CellTox Green Cytotoxicity Assay to monitor cytotoxicity in HepG2 cells - 32 hour (AID 1224883). Further: nearly all actives have a fitted effect of over 50% in size. Further: potency means the concentration at half of the fitted maximal effect. The gist of the method:
as §4

The nature of assay [19]: A CellTox Green Cytotoxicity Assay to monitor cytotoxicity in HEK293 cells - 8 hour (AID 1224884). Further: nearly all actives have a fitted effect of over 35% in size. Further: potency means the concentration at half of the fitted maximal effect. The procedure, abridged: as §2
Assay [20] is described as follows: qHTS RealTime-Glo MT Cell Viability Assay in HEK293 cells - 24 hour (AID 1224886). Further: nearly all actives have a fitted effect of over 50% in size. Further: potency means the concentration at half of the fitted maximal effect. The gist of the method: as §3

A number with no mark means an inactive call. Results filed as inconclusive are left out. Active and inactive are the calls of the source. The call rests on the fitted dose curve; in most records, active means well fitted curve in the direction sought with a large enough effect in the repeat runs; inconclusive means weak or mixed curves; inactive means no such curve, though single readings can be large; an effect the other way counts as inactive or inconclusive.
On the % scale 0 is the no-effect control and ±100 the full control effect.

On to `CN1C(=O)c2ccccc2C1=O`, for which the Potency result in [1], in [2], in [3], in assay [4], in [5] and in [6] was “inactive” throughout. In addition, the Potency result in [7], in assay [8], in assay [9], in assay [10], in assay [11] and in assay [12] was “inactive” throughout. Moreover, the Potency result in assay [13], in assay [14] and in [15] was “inactive” in each case.

`C=C(C)CCCC(C)CCO` (stereo not given): the Potency result in [1], in [2], in assay [3], in assay [5], in assay [6] and in [7] was “inactive” in each case. The Potency entry in [17], in assay [8], in assay [9], in assay [10], in assay [11] and in assay [18] was “inactive” each time. The Potency entry in assay [19], in assay [12], in assay [20], in [13], in assay [14] and in [15] was “inactive” each time. In addition, the max response in [16] is -17.9%.

In the case of `CC(=O)[C@H]1[C@H](C#N)C[C@H]2[C@@H]3CC=C4C[C@@H](O)CC[C@]4(C)[C@H]3CC[C@@]21C`, the Potency result in assay [1], in assay [2], in assay [3], in assay [4], in [5] and in [6] was “inactive” throughout. The Potency result in [7], in [17], in assay [8], in assay [9], in assay [10] and in [11] was “inactive” throughout. Moreover, the Potency entry in assay [18], in assay [19], in assay [12], in assay [13] and in assay [14] was “inactive” throughout.

Turning to `Nc1cccc2c1CN(C1CCC(=O)NC1=O)C2=O` (stereo not given), the Potency entry in [1], in assay [2], in [3], in assay [5], in [6] and in assay [7] was “inactive” throughout. The Potency entry in assay [17], in assay [8], in assay [9], in [10], in assay [11] and in assay [18] was “inactive” each time. Further, the Potency entry in assay [19], in [12], in assay [20], in [13] and in [14] was “inactive” each time. The max response in assay [16] is 2.81%.

For the compound `N#CCc1ccc(Cl)cc1Cl`, the Potency result in assay [1], in assay [2], in [3], in assay [4], in assay [5] and in assay [6] was “inactive” throughout. The Potency entry in assay [17], in [8], in assay [9], in assay [10], in [11] and in assay [18] was “inactive” in each case. For the same compound, the Potency entry in assay [12], in assay [20], in assay [13], in assay [14] and in [15] was “inactive” throughout. Further, the max response in assay [16] is -14.5%.

Consider `CC=C(Cl)Cl`, for which the Potency entry in assay [1], in assay [2], in assay [3], in assay [4], in assay [6] and in assay [7] was “inactive” in each case. The Potency entry in assay [17], in assay [8], in assay [9], in assay [11], in assay [18] and in [19] was “inactive” in each case. Besides, the Potency entry in [12], in [20] and in assay [13] was “inactive” in each case. Besides, in assay [16], the max response was 12.6%.

In the case of `O=C(Nc1cccc2c(=O)cc(-c3nn[nH]n3)oc12)c1ccc(OCCCCc2ccccc2)cc1`, the Potency result in [1], in assay [2], in assay [3], in assay [4], in [5] and in assay [7] was “inactive” throughout. In addition, the Potency result in assay [10], in assay [12], in assay [20], in assay [13] and in [14] was “inactive” throughout. Besides, the max response in [16] is -0.852%. Moreover, the Potency in [11] is 26.8 µM (active).

Regarding `CCCC(=O)C(=O)O`, the Potency entry in [1], in assay [2], in assay [3], in assay [5], in assay [6] and in assay [7] was “inactive” throughout. The Potency result in assay [17], in assay [8], in [9], in assay [10], in assay [11] and in [18] was “inactive” in each case. Moreover, the Potency result in assay [19], in assay [12], in assay [20], in assay [13] and in [14] was “inactive” throughout. Moreover, the max response in assay [16] is 13.4%.

In the case of `CCc1ccccc1`, the Potency entry in assay [1], in [2], in [3], in assay [4], in [5] and in assay [6] was “inactive” in each case. In addition, the Potency result in [17], in [8], in assay [9], in assay [10], in assay [11] and in [18] was “inactive” in each case. In addition, the Potency result in [19], in assay [12], in [20], in assay [13], in assay [14] and in assay [15] was “inactive” each time. For the same compound, the max response in [16] is 10.2%.

As to `O=C1c2ccccc2C(=O)N1CCc1noc(-c2ccc(CN3CCCCCC3)s2)n1`, the Potency result in assay [1], in assay [5], in assay [7], in [9] and in assay [15] was “inactive” in each case. Besides, the Potency in assay [2] was 40 µM (active); in assay [3], 22.5 µM (active); in assay [16] it was 20.1 µM (active); in assay [6], 20.1 µM (active); in assay [17] it was 31.8 µM (active); in assay [8] it was 35.7 µM (active). In addition, the Potency in [11], in [18], in assay [19], in [20] and in assay [13] was 35.7 µM (active) each time.

As to `O=C=Nc1ccc(Cl)c(Cl)c1`, the Potency entry in [1], in [2], in assay [3], in assay [4], in assay [5] and in assay [6] was “inactive” throughout. Besides, the Potency result in [8], in assay [9], in [10], in assay [11], in [18] and in [19] was “inactive” throughout. Further, the Potency result in [12], in assay [20], in assay [13], in [14] and in assay [15] was “inactive” each time. For the same compound, the max response in assay [16] is -3.97%.

As for `CNC(=O)c1cnn(-c2nc(N)c3ncn([C@@H]4O[C@H](CO)[C@@H](O)[C@H]4O)c3n2)c1`, the Potency entry in assay [1], in assay [2], in assay [3], in assay [5], in assay [6] and in assay [7] was “inactive” each time. Also, the Potency entry in assay [17], in assay [8], in assay [9], in assay [10], in assay [11] and in assay [18] was “inactive” each time. Besides, the Potency entry in [19], in assay [12], in assay [20], in [13], in assay [14] and in [15] was “inactive” in each case. Also, the max response in assay [16] is 4.42%.

Consider `CCCCCCNC(=O)n1cc(F)c(=O)[nH]c1=O`, for which the Potency entry in [1], in [2], in assay [3], in [4], in assay [5] and in assay [6] was “inactive” in each case. Also, the Potency entry in assay [17], in assay [8], in assay [9], in [11], in assay [18] and in assay [19] was “inactive” throughout. The Potency result in assay [12], in assay [20], in [13], in [14] and in assay [15] was “inactive” in each case. Besides, the max response in [16] is -6.08%.

`CC(=O)OCC[N+](C)(C)C`: the Potency result in assay [1], in [2], in assay [3], in assay [4], in assay [5] and in assay [6] was “inactive” in each case. Further, the Potency result in assay [17], in assay [8], in assay [9], in [10], in assay [11] and in assay [18] was “inactive” each time. Moreover, the Potency result in assay [19], in assay [12], in assay [20], in assay [13], in assay [14] and in assay [15] was “inactive” each time. Besides, in assay [16], the max response is 1.87%.

For `CCCCOc1ccc(OCCCN2CCOCC2)cc1`, the Potency result in assay [1], in assay [2], in [3], in assay [4], in [5] and in [6] was “inactive” throughout. Also, the Potency result in [8], in assay [9], in assay [10], in assay [11], in assay [18] and in assay [19] was “inactive” each time. In addition, the Potency entry in [12], in assay [13], in [14] and in [15] was “inactive” each time. Moreover, the max response in [16] is -27.6%.
